# Inconclusive results are not listed. Entries that show only a call come without a potency. Unmarked numbers belong to inactive results. The source made the active and inactive calls. Calls come from the whole dose curve; as a rule, active = well fitted inhibition curve with a large enough effect; inconclusive = small, poorly fitted or top-dose-only effect; inactive = no such curve, though single readings can be large or run the other way.
# Experiments:
# [1] = tested on: Zika virus NS2B-NS3 protease (unlinked complex); assay: Primary screen GU Rhodamine qHTS for Zika virus inhibitors: Unlinked NS2B-NS3 protease assay (AID 1347159); note: nearly all actives have a fitted effect of over 60% in size
# Outline: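 Unlinked NS2B/NS3, 25 nM; Rhod110 peptide, 1.5 microM; compounds, up to 114 microM. Reaction run 15 min at RT in 10 mM Tris-HCl pH 8.0, 0.01% Tween 20; kinetic fluorescence change fitted with a 4-parameter Hill model.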
# [2] = tested on: Zika virus NS2B-NS3 protease (linked construct); assay: Primary screen NINDS Rhodamine qHTS for Zika virus inhibitors (AID 1347160); note: nearly all actives have a fitted effect of over 55% in size
# Outline: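 Single-chain NS2B-NS3 protease, 25 nM, pH 8.0; compounds preincubated 15 min. Activity: Rhodamine110 release from 1.5 microM substrate over 15 min, room temperature, data fitted to 4-parameter Hill.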
# Potency is the fitted concentration of half-maximal effect.
SMILES,Potency [1],Potency [2],"activity change, negative = inhibition [1]","activity change, negative = inhibition [2]"
Cc1cc(C(C)Nc2ccccc2C(=O)O)c2nc(N3CCOCC3)cc(=O)n2c1 (stereo unspecified),inactive,inactive,–,–
NC(=O)C1=CC2C3C=CC2C(OC3=O)O1 (stereo unspecified),inactive,inactive,–,–
COC1C(O)C(OC2CCC3(C)C(CCC45CCC6C7(COC(=O)C7)OC4(O)C6(C)CCC35)C2)OC(C)C1OC1OC(CO)C(OC2OC(CO)C(O)C(O)C2O)C(O)C1O (stereo unspecified),inactive,inactive,–,–
CCC(C)c1ccc(NC(=O)Cn2cnc3c2c(=O)n(C)c(=O)n3C)cc1 (stereo unspecified),inactive,inactive,–,–
Cc1cc(C)nc(SCC(=O)Nc2ncc(Cc3cccc4ccccc34)s2)n1,inactive,inactive,–,–
COc1cc([C@H]2O[C@H](c3cc(OC)c4c(c3)OCO4)[C@H](C)[C@H]2C)cc(OC)c1OC,inactive,inactive,–,–
Cc1nc2c(C(F)(F)F)cccc2nc1-c1ccc(-c2cccc(S(C)(=O)=O)c2)cc1,inactive,inactive,–,–
COC1CC(=O)C23C(=O)NC(CC(C)C)C2C(C)C(C)=CC3/C=C(\C)CCCC1O (stereo unspecified),inactive,inactive,–,–
C=C(C)C(=O)O[C@H]1[C@H]2C(=C)C(=O)O[C@@H]2C[C@@H](C)[C@@H]2O[C@@H]2C(=O)[C@](C)(O)[C@@H]1OC(=O)C(=C)C,inactive,inactive,–,–
C=C1CC(=O)C2OC2(C)CC2OC(=O)C(=C)C2C(O)C1OC(=O)/C(C)=C\C (stereo unspecified),inactive,inactive,–,–
O=C(O)C1=CO[C@@H](O[C@@H]2O[C@H](CO)[C@@H](O)[C@H](O)[C@H]2O)[C@@H]2C(CO)=CC[C@H]12,inactive,inactive,–,–
O=C(Nc1ccc(CN2CCOCC2)cc1)c1ccc(-c2cccc(Cl)c2)o1,inactive,inactive,–,–
O=c1[nH]c([C@@H]2CCCN2)nc2c1oc1ccc(Cl)cc12,inactive,inactive,–,–
C[C@@H]1CCCN1CCc1cc2cc(-c3ccc(C#N)cc3)ccc2o1,inactive,inactive,–,–
CNc1cccc(CCOc2ccc3c(c2)CN(CC(F)(F)F)C(=O)[C@H](CC(=O)O)C3)n1,inactive,inactive,–,–
Cn1ncnc1[C@@H]1c2n[nH]c(=O)c3cc(F)cc(c23)N[C@H]1c1ccc(F)cc1,inactive,inactive,–,–
Cc1cc2occ(CN(C)CCN(C)Cc3cn(-c4cccc(C(F)(F)F)c4)c4ccccc34)c(=O)c2cc1C,inactive,inactive,–,–
CCO[C@H]1CN(C2CCC(O)(c3ccc4c(c3)OCO4)CC2)C[C@@H]1NC(=O)CNC(=O)c1cccc(C(F)(F)F)c1 (stereo partly specified),inactive,inactive,–,–
C=C1C(=O)O[C@@H]2C[C@@]3(C)CCCC(=C)[C@]3(O)C[C@H]12,inactive,inactive,–,–
Cc1cnc(-c2ccccc2C(C)C)nc1NCc1ccc(-n2ccnn2)cc1,inactive,inactive,–,–
CC#CCn1c(N2CCCC(N)C2)nc2c1c(=O)n(Cc1nc(C)c3ccccc3n1)c(=O)n2C (stereo unspecified),inactive,inactive,–,–
COCCN(C(=O)c1cc(OC)c(OC)c(OC)c1)c1nc(-c2ccccc2)cs1,inactive,inactive,–,–
CC[C@H](C)/C=C(C)/C=C/C1=CC2=C(Cl)C(=O)[C@](C)(O)[C@H](OC(C)=O)[C@H]2CO1,10 µM (active),11.2 µM (active),–,–
CNC(=O)c1ccc2c(c1)CCO[C@H]2CCN1CCN(c2ccc(OC)cc2)CC1,inactive,inactive,–,–

SMILES,Potency [1],Potency [2],"activity change, negative = inhibition [1]","activity change, negative = inhibition [2]"
C=C1CC[C@@H]2[C@](C)(CO)[C@H](O)CC[C@@]2(C)[C@@H]1/C=C/C1=CCOC1=O,inactive,inactive,–,–
C=C(C)C1=C[C@@]2(C)C(=CC1=O)CC[C@@H](O)[C@@H]2C,inactive,inactive,–,–
CNC(=O)COC(=O)N1CCC(CCc2ccc(Cl)cc2)CC1,inactive,inactive,–,–
C[C@@]12C(=O)N(c3ccc(C(=O)Nc4cccc5cccnc45)cc3)C(=O)[C@@H]1[C@@H]1C=C[C@H]2C1,inactive,inactive,–,–
CCn1nc(C2CCN(C(=O)CCO)CC2)nc1-c1cnc(N)c(-c2nnc(C(C)(C)C)o2)n1,inactive,inactive,–,–
CCCN(CCc1ccsc1)C1CCc2c(O)cccc2C1 (stereo unspecified),inactive,inactive,–,–
O=C(Nc1ccc(C(F)(F)F)cn1)N1CCN(c2ncccc2C(F)(F)F)CC1,inactive,inactive,–,–
CCCN1CCC=C(c2cc(-c3ccc(C)cc3)no2)C1,inactive,inactive,–,–
CC(=O)OC1C(O)CC2(C)C(CCC3(C)C2CC=C2C4C5(CCC(CO[C@@H]6O[C@H](CO)[C@@H](O)[C@H](O)[C@H]6O)(OC5=O)C4(C)O)C(O)CC23C)C1(C)C (stereo partly specified),inactive,inactive,–,–
COC1CC(O[C@H]2CC[C@]3(C)C4CC[C@]5(C)C(C6=CC(=O)OC6)=CCC56OC46CC[C@@H]3C2)OC(C)C1O[C@@H]1O[C@H](CO[C@@H]2O[C@H](CO)[C@@H](O)[C@H](O)[C@H]2O)[C@@H](O)[C@H](O)[C@H]1O (stereo partly specified),inactive,inactive,–,–
CCC(C)C(=O)OC1C(C)C2(O)C(C=C(CO)CC3(O)C(=O)C(C)=CC32)C2C(C)(C)C12OC(=O)C(C)C (stereo unspecified),inactive,inactive,–,–
Fc1ccc(-c2nc(-c3c(F)cccc3F)[nH]c2-c2ccncc2)cc1,inactive,inactive,–,–
C[C@@H]1O[C@@H](O[C@H]2[C@@H](OC(=O)[C@]34CCC(C)(C)CC3C3=CCC5[C@@]6(C)C[C@H](O)[C@H](O[C@@H]7O[C@H](CO)[C@@H](O)[C@H](O)[C@H]7O[C@@H]7OC[C@@H](O)[C@H](O)[C@H]7O)[C@@](C)(C(=O)O)C6CC[C@@]5(C)[C@]3(C)CC4)OC[C@H](O)[C@@H]2O)[C@H](O)[C@H](O)[C@H]1O[C@@H]1OC[C@@H](O)[C@H](O)[C@H]1O (stereo partly specified),–,–,46.4% [at 19.1 µM],21.4% [at 10.7 µM]
COc1cc(NC(=O)c2cc(C3CC3)on2)c(OC)cc1Cl,inactive,inactive,–,–
Cc1cccc(C#Cc2cc(F)cc(C#N)c2)n1,inactive,inactive,–,–
CN(C)Cc1ccc(-c2cnn3c(-c4cccc(NC(=O)c5cccc(C(F)(F)F)c5)c4)ccnc23)cc1,inactive,inactive,–,–
CC(C)CCNC(=O)[C@H](CC(C)C)NC(=O)[C@H]1O[C@@H]1C(=O)O,inactive,inactive,–,–
CCC(C)CNCC(=O)N1CCc2sccc2C1COc1cccc(C)c1 (stereo unspecified),inactive,inactive,–,–
CO[C@@H]1[C@H](O)CCC2(CO2)[C@H]1[C@@]1(C)O[C@@H]1CC=C(C)C (stereo partly specified),inactive,inactive,–,–
O=C(NCCCc1ccccc1)C1CCC(CNS(=O)(=O)c2cccc3nsnc23)CC1 (stereo unspecified),inactive,inactive,–,–
CCN(CCNC(=O)Nc1ccccc1Br)c1cccc(C)c1,inactive,inactive,–,–
CCn1c(-c2nonc2N)nc2c(C#CC(C)(C)O)ncc(OCC3CCCNC3)c21 (stereo unspecified),inactive,inactive,–,–
Nc1nc2c(c(N3CC[C@@H](N)C3)n1)CCCc1ccccc1-2,inactive,inactive,–,–
c1ccc(-c2cnn3cc(-c4ccc(OCCN5CCOCC5)cc4)cnc23)cc1,inactive,inactive,–,–

# Source: PubChem BioAssay (NCATS)
